Results on three molecules are retold here after PubChem BioAssay AID493221 (Johns Hopkins Ion Channel Center, 2011).

Molecules are shown by their SMILES. The whole screen tested about 2,400 compounds, of which about 1,700 (71%) were called active.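 The calls were made as follows: active = choline transporter activity left, mean of duplicates at 10 µM, below buffer-only control mean minus 3 SD; inactive = the rest.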 The set was probably picked from earlier hits. Not all results are given here.

Sequence of High affinity choline transporter 1 (Homo sapiens) (Q9GZV3 whole entry, looked up): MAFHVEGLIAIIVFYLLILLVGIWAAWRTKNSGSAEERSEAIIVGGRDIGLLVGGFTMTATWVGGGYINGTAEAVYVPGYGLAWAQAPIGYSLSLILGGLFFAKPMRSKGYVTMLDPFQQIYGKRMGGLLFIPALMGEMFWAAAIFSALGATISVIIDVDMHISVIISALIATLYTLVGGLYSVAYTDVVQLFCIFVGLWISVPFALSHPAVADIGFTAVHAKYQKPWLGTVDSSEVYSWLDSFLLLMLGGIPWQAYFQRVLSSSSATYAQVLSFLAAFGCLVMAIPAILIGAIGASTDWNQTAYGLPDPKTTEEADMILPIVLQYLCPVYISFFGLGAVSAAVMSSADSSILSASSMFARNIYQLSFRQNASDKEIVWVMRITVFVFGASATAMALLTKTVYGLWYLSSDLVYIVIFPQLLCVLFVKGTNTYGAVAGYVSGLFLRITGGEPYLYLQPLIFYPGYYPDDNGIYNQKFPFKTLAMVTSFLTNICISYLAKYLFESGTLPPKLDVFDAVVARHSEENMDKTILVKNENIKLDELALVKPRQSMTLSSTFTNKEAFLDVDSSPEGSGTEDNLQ

This assay addresses High affinity choline transporter 1 (Homo sapiens) (UniProt Q9GZV3). The assay is described as follows: human choline transporter blockers – cell-based, membrane potential dye, duplicate, confirmation (AID 493221). Conditions: CHT-expressing cells, at 10 µM, LV-to-AA substituted CHT, HEK293 cells.
With `C[N+]1(C)CCOC(O)(c2ccc(-c3ccc(C4(O)C[N+](C)(C)CCO4)cc3)cc2)C1` (stereo not drawn), the CHT activity remaining % of control (stronger effect = lower value) was 4.79% (active).

As for `COc1ccccc1N1CCN(C(CNC(=O)Oc2ccccc2)c2cccnc2)CC1` (stereo not drawn), the CHT activity remaining % of control (stronger effect = lower value) entry is “inactive”.

Regarding `Cc1nc2ccccn2c1P(=S)(N1CCCCC1)N1CCCCC1`, the CHT activity remaining % of control (stronger effect = lower value) is 61.1% (active).
